# Pol eta inh: blocks human DNA polymerase eta activity. Q9Y253. recombinant Pol eta, fluorescent DNA replication assay. Potency, µM (series often up to 114 µM), actives largely listed as inhibitors. 390,000 compounds, 1.2% hits. AID 588591
# Target sequence (Q9Y253 whole entry, looked up): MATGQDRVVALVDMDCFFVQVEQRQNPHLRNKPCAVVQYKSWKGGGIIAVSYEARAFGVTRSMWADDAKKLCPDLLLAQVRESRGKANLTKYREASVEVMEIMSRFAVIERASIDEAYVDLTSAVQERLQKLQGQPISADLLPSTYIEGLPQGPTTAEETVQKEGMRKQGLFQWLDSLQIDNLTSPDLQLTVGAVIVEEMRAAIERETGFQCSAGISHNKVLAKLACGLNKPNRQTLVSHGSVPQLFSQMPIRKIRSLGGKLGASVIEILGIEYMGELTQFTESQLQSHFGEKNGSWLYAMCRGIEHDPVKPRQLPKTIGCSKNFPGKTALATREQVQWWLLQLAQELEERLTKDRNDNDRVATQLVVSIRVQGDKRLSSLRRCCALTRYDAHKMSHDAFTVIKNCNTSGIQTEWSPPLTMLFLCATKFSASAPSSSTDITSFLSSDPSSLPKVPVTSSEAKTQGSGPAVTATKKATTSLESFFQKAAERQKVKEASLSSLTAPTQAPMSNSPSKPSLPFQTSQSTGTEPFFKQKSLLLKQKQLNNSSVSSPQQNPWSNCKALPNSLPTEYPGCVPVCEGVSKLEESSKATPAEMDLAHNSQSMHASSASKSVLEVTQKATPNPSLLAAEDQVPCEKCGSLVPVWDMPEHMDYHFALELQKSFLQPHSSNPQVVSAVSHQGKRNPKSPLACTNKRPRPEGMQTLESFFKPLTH
#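 Fluorescent replication assay: 50 nM final substrate added after a 15 min room-temperature compound preincubation with 10 nM enzyme. Signal taken at 0 min and again at 10 min.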
# POLI inh: blocks human DNA polymerase iota activity; 390,000 compounds, 1% hits; Potency, µM (series often up to 115 µM), hits mostly inhibitors; Q9UNA4; AID 588590; Pol iota fluorescent replication assay, 10 min
#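 Fluorescent replication assay read twice, at 0 min and 10 min after adding 50 nM (final) substrate. Enzyme (10 nM) and compounds were first incubated 15 min at room temperature; enzyme-free buffer wells were negative controls.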
# FEN1 inh: inhibitors of human flap endonuclease 1; P39748; Recombinant FEN1 flap cleavage, fluorescence, 15 min; Potency, µM (titrated, usually from 114 µM), actives largely listed as inhibitors; 390,000 compounds, 0.35% hits; also: nearly all actives have a fitted effect of over 65% in size
#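 In this screen, 50 nM flap DNA substrate was added to 10 nM FEN1 pretreated with compound for 15 min at room temperature; cleavage was followed with reads at 0 and 15 min, and Hill fitting gave concentration–response parameters.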
# TDP1 block: blocks human tyrosyl-DNA phosphodiesterase 1; Q9NUW8; recombinant TDP1, AlphaScreen DNA substrate cleavage; Potency, µM (highest dose often 130 µM), most hits filed as inhibitors; 350,000 compounds, 0.28% hits; also: nearly all actives have a fitted effect of over 40% in size
#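 Enzyme-compound mixtures sat 15 min at room temperature, followed by a 5 min reaction with 15 nM final substrate and 10 min with AlphaScreen beads. Recombinant human Tdp1 was used at 1 nM final.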
# POLK inh: inhibitors of human DNA polymerase kappa; AID 588579; Q9UBT6; Potency, µM (highest dose often 107 µM), hits mostly inhibitors; purified Pol kappa, fluorescent DNA synthesis assay, 10 min; 400,000 compounds, 0.53% hits
#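 First, compounds were pin-transferred onto 10 nM Pol kappa. After 15 min at room temperature, substrate was added to 50 nM final. Fluorescence was then measured kinetically at 0 and 10 min.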
# Pol beta inh-1: DNA polymerase beta (human) inhibition; P06746; Pol beta primer extension/strand displacement, fluorescence kinetic; Potency, µM (titrated, usually from 114 µM), usual class: inhibitors; 340,000 compounds, 1.3% hits
#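 Values derive from four-parameter Hill fits of normalized kinetic data: reads at 0 and 10 min following addition of 50 nM substrate to 10 nM Pol beta preincubated 15 min with compound.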
# Pol beta inh-2: Validate hits inhibiting human DNA polymerase beta; 250 compounds, 87% hits; Potency, µM, actives largely listed as inhibitors; Pol beta primer extension/strand displacement, fluorescence kinetic; shares compounds with Pol beta inh-1; calls by dose curve
# Klenow inh: Klenow polymerase inhibition, pol beta selectivity check; shares compounds with Pol beta inh-1; Klenow exo- polymerase counter-screen, fluorescent DNA substrate; activity change, negative = inhibition, % at 57.1 µM; 250 tested, under 10 active; AID 540300
# HIV RT counter: counter-screen for DNA polymerase beta inhibitors: HIV-1 RT inhibition | AID 540301 | shares compounds with Pol beta inh-1 | HIV-1 RT polymerase activity, counter-screen | activity % (negative = inhibition, positive = activation), % at 57.1 µM | 250 tested, under 10 active
# POLB valid: validation of human DNA polymerase beta inhibitors; inhibition, % at 10 µM; 110 compounds, 91% hits; AID 540325; radiolabeled primer extension gel assay, phosphorimager; shares compounds with Pol beta inh-1;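 active = inhibition at 10 µM of 30% or more; inconclusive = no clear call, values can overlap the other calls; inactive = inhibition at 10 µM under 30%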
# A number is an active result; n = inactive; u = inconclusive; x = not tested or not shown; [ ] = remark or other dose. Compounds with a hit are over-represented: about 2.4% of the library has one in this group of screens. Unless noted, calls follow the shape of the dose curve; as a rule, active = well fitted curve in the direction sought with a large enough effect; inconclusive = small, poorly fitted or top-dose-only effect, or another doubt; inactive = no such curve, though single readings can be large; an effect the other way counts as inactive or inconclusive.
SMILES,Pol eta inh,POLI inh,FEN1 inh,TDP1 block,POLK inh,Pol beta inh-1,Pol beta inh-2,Klenow inh,HIV RT counter,others
O=[N+]([O-])c1cc(CN2CCOCC2)c2cccnc2c1O,8.9µM,u,28µM,n,u,2.5µM,4.5,n,n,
Cc1ccc(C(=O)Oc2ccc(C(=O)COC(=O)C3CC(=O)N(Cc4ccco4)C3)cc2)cc1 (stereo not given),13µM,4.5µM,n,u,45µM,16µM,14,n,n,
O=C(/C=C/c1ccco1)NCCCN1CCN(CCCNC(=O)/C=C/c2ccco2)CC1,n,n,n,n,n,n,x,x,x,
O=C(COC(=O)c1ccccc1Oc1ccccc1)NCc1ccco1,14µM,u,u,n,79µM,20µM,35,n,u,
Cc1ccc(-c2nc3ccccc3[nH]2)cc1NC(=O)COc1ccc(Cl)cc1Cl,n,n,n,n,n,n,x,x,x,
COc1ccc(CN2CCC[C@]3(N[C@H](c4ccccc4)[C@@H]4C(=O)N(Cc5ccccc5)C(=O)[C@@H]43)C2=O)cc1,n,x,x,x,x,x,x,x,x,
C=CCn1c(SCC(=O)N2c3ccccc3Sc3ccccc32)nnc1-c1ccco1,n,n,n,x,n,n,x,x,x,
O=C(COC(=O)C1CC(=O)N(Cc2ccco2)C1)c1ccc(OC(=O)c2ccco2)cc1 (stereo not given),3.2µM,18µM,u,n,32µM,7.1µM,8.9,n,u,
Cc1cc(-c2nc3c4c5c(sc4[nH]c(=O)n3n2)CCC5)c(C)o1,13µM,13µM,u,u,u,3.5µM,32,n,n,POLB valid=n
CCOc1ccc(C(=O)/C=C/Nc2ccc(S(=O)(=O)Nc3cc(C)nc(C)n3)cc2)cc1,u,40µM,n,u,n,8.9µM,35,n,n,POLB valid=69
CC1=C(C(=O)Nc2ccccc2)C(c2ccncc2)n2nc(SCc3ccccc3F)nc2N1 (stereo not given),n,n,n,n,n,n,x,x,x,
NS(=O)(=O)c1ccc(NC(=O)c2ccc(-c3ccccc3)cc2)cc1,u,u,n,n,u,14µM,16,n,n,
CCn1cc(C(=O)NCc2ccco2)c(=O)c2cc(F)c(N3CCN(C(=O)c4ccco4)CC3)cc21,u,u,n,40µM,u,14µM,u,n,n,
N#Cc1c(=O)c2nc(NCCCO)ncc2n2c(=O)c3ccccc3[nH]c12,40µM,22µM,u,n,n,11µM,u,n,n,POLB valid=40
CCc1ccccc1NC(=O)CSC1=Nc2ccccc2C2=NC(Cc3ccccc3)C(=O)N12 (stereo not given),n,n,n,n,n,n,x,x,x,
COc1ccccc1-c1nnc2n1N=C(c1ccc(O)c(O)c1)CS2,8.9µM,13µM,n,n,25µM,4µM,25,n,n,POLB valid=37
O=C(CSc1ccc(Cl)cc1)c1ccco1,22µM,u,u,n,28µM,7.9µM,13,n,n,
O=C(CSc1nc2c(cnn2-c2ccccc2)c(=O)[nH]1)c1ccc(Cl)cc1,u,u,u,n,n,5µM,7.1,n,n,
Cc1ccc(S(=O)(=O)Nc2ccc(Nc3ccccc3)cc2)cc1,n,n,n,x,n,n,x,x,x,
O=C(NO)c1ccccc1,x,x,x,n,x,x,x,x,x,
CCn1c(=NC(=O)c2ccc(N3C(=O)CCC3=O)cc2)sc2c(OC)ccc(OC)c21,u,16µM,u,n,u,10µM,u,n,n,POLB valid=98
COC(=O)c1ccc(CSc2nc3scc(-c4cccs4)c3c(=O)[nH]2)o1,u,u,n,n,u,20µM,32,n,n,POLB valid=98
Cc1cccc(OCCn2c(-c3ccc(Cl)cc3)nc3ccccc3c2=O)c1C,n,n,n,x,n,n,x,x,x,
CCCN1CNc2c(c(=O)[nH]c(=S)n2CCCc2ccccc2)C1,x,n,n,n,n,x,x,x,x,
Cc1cccc(-n2c(C)cc(/C=C3/C(=N)N4C(c5ccccc5)=CSC4=NC3=O)c2C)c1,n,n,n,n,n,n,x,x,x,
SMILES,Pol eta inh,POLI inh,FEN1 inh,TDP1 block,POLK inh,Pol beta inh-1,Pol beta inh-2,Klenow inh,HIV RT counter,others
O=C(Nc1nc(-c2ccco2)c(-c2ccco2)s1)C1CC(=O)N(c2ccc3c(c2)OCCO3)C1 (stereo not given),8.9µM,7.9µM,u,u,20µM,8.9µM,u,n,n,POLB valid=97
Cc1nnc2ccc(-c3ccc(NS(=O)(=O)c4ccccc4F)cc3)nn12,n,u,n,n,n,x,x,x,x,
Cc1ccc2sc(N3CCN(C(=O)CCS(=O)(=O)c4ccc(Cl)cc4)CC3)nc2c1C,n,n,n,n,n,n,x,x,x,
COc1ccccc1N1CCN(C(=O)c2cc3c(s2)CCC3)CC1,u,n,n,n,n,7.9µM,u,n,n,POLB valid=74
Oc1[nH]c2ccccc2c1C=Nc1ccc2c(c1)OCO2,n,n,n,n,n,n,x,x,x,
C=CCn1c(=NC(=O)c2sc3ccccc3c2Cl)sc2cc(S(N)(=O)=O)ccc21,u,n,n,n,u,8.9µM,14,n,n,
COc1cc(OC)c(OC)cc1/C=C1\Oc2cc(OS(C)(=O)=O)ccc2C1=O,50µM,20µM,n,x,u,11µM,35,n,n,POLB valid=96
O=C(Nc1ccnn1C1CCN(Cc2ccc3nonc3c2)CC1)c1cccc(F)c1,n,n,n,n,n,n,x,x,x,
Cc1cccc(N2CCN(S(=O)(=O)c3ccc(F)c(C(=O)Nc4ccc(C(C)C)cc4)c3)CC2)c1C,n,n,n,n,n,n,x,x,x,
O=C(Nc1nnc(SCc2c(Cl)cccc2Cl)s1)C1CC(=O)N(c2ccc3c(c2)OCCO3)C1 (stereo not given),u,16µM,n,x,u,7.1µM,u,n,n,
OCc1cccc(Cl)c1Cl,x,x,x,n,n[12 µM],x,x,x,x,
O=C(OCc1cc(=O)n2c(n1)sc1ccccc12)c1ccc2c(=O)n3c(nc2c1)CCC3,u,u,n,50µM,u,10µM,13,n,n,
O=C(Nc1ccc(Cl)cc1)Nc1nc(-c2ccccc2O)cs1,n,n,n,n,n,u,x,x,x,

# High-throughput results: PubChem, National Center for Advancing Translational Sciences (NCATS)
